Measurements as given in the supplement of paper PMC4962491.
± gives the standard deviation of the averaged measurements.

Tested on: FaDu
Test: mitochondrial oxygen consumption rate normalised to cell number, Z score vs plate DMSO wells; higher = higher oxygen consumption (negative = OCR reduction)
Conditions: treatment time 24 h, assay medium: 5 mM glucose, 5 mM pyruvate, 4 mM glutamine
Protocol: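 Secondary screen: FaDu cells were incubated 24 h with the top 130 primary hits at 0.08, 0.4, 2 or 10 uM. Mitochondrial-specific OCR (basal minus antimycin A) was measured on a Seahorse XF96 in medium with 5 mM glucose, 5 mM pyruvate and 4 mM glutamine and normalised to Hoechst cell number. OCR score = (OCR - mean of plate DMSO wells) / SD of plate DMSO wells. Three repeats.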
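Also: compound exposure in DMEM (4 mM L-glutamine, 5 mM glucose), antimycin A injected at 2 µM after the basal reading and its residual OCR subtracted from basal.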

SMILES	mitochondrial oxygen consumption rate normalised (0.08 µM)	mitochondrial oxygen consumption rate normalised (0.4 µM)	mitochondrial oxygen consumption rate normalised (2 µM)	mitochondrial oxygen consumption rate normalised (10 µM)
COc1cc(NS(C)(=O)=O)ccc1Nc1c2ccccc2nc2ccccc12	-0.738 ± 1.7	1.51 ± 1.1	-1.58 ± 0.81	-5.19 ± 1.7
N=C(N)c1ccc(OCCCCCOc2ccc(C(=N)N)cc2)cc1	0.754 ± 1.1	-0.0335 ± 0.92	-2.03 ± 2.2	-6.65 ± 1.6
COc1cccc2c1C(=O)c1c(O)c3c(c(O)c1C2=O)C[C@@](O)(C(C)=O)C[C@@H]3O[C@H]1C[C@H](N)[C@H](O)[C@H](C)O1	1.45 ± 1.5	-2.21 ± 0.4	-6.3 ± 0.54	
CCN(CC)CCOC(=O)C(c1ccccc1)C1CCCCC1 (configuration not stated)	0.349 ± 1.2	1.06 ± 1	1.23 ± 0.9	1.37 ± 1.6
CO[C@@]12[C@H](COC(N)=O)C3=C(C(=O)C(C)=C(N)C3=O)N1C[C@@H]1N[C@@H]12	-0.603 ± 0.39	1.96 ± 0.85	-1.73 ± 1.2	-3.99 ± 1.3
CC[C@@]1(O)C(=O)OCc2c1cc1n(c2=O)Cc2cc3c(CN(C)C)c(O)ccc3nc2-1 [Topotecan]	-0.916 ± 1.4	0.308 ± 0.26		0.664 ± 1.4
Nc1nc2[nH]cnc2c(=S)[nH]1	-1.04 ± 1.9	-0.865 ± 0.14	-5.57 ± 0.33	-5.01 ± 1.4
CCOC(=O)CCC(=O)O[C@H]1[C@H](O[C@@H]2[C@@H](C)[C@H](O[C@H]3C[C@@](C)(OC)[C@@H](O)[C@H](C)O3)[C@@H](C)C(=O)O[C@H](CC)[C@@](C)(O)[C@H](O)[C@@H](C)C(=O)[C@H](C)C[C@@]2(C)O)O[C@H](C)C[C@@H]1N(C)C	-0.00592 ± 1.6	0.83 ± 0.89	-0.161 ± 1.9	1.22 ± 0.77
Cc1cc(C(C)(C)CC(C)(C)C)ccc1OCCOCC[N+](C)(C)Cc1ccccc1	-1.05 ± 0.63	0.588 ± 0.44	-5.29 ± 1.2	-12.6 ± 0.23
Clc1ccc(COC(Cn2ccnc2)c2ccc(Cl)cc2Cl)cc1 (configuration not stated)	0.524 ± 0.89	0.994 ± 1.6	0.111 ± 1.5	-4.62 ± 1.4
CC(C(O)c1ccc(O)cc1)N1CCC(Cc2ccccc2)CC1 (configuration not stated)	0.382 ± 1.5	0.565 ± 0.59	-0.938 ± 1.3	0.802 ± 0.91
